# Results published in PubChem BioAssay (EPA / NIEHS).
# Several values for one entry are separate records, joined by “and”; a condition that tells them apart may be missing. Equal values may be shown once. Activity calls are given as the source filed them. The calls were made as follows: active = hit-call score of the fitted dose curve at least 0.9, where 1 is the maximum; inconclusive = response in the unintended direction; inactive = score below 0.9.
# Molecular target: Peroxisome proliferator-activated receptor gamma (Homo sapiens) (UniProt P37231)
# Sequence (P37231 whole entry, looked up): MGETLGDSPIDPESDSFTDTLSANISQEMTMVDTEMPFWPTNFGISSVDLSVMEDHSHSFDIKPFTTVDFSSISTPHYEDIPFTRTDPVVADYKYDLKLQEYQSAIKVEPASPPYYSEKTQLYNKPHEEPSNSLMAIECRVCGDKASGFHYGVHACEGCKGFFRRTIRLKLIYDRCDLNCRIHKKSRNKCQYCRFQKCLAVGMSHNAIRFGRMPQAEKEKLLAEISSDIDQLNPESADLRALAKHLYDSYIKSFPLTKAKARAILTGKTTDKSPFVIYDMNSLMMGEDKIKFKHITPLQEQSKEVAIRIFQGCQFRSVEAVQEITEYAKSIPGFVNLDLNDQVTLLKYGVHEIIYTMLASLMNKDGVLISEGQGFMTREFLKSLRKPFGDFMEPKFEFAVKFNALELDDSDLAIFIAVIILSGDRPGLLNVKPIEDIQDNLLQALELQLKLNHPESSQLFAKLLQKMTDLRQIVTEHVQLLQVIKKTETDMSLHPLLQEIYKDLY
# Experiment: OT_PPARg_PPARgSRC1_1440: Odyssey Thera (OT) 24-hour Protein-Complementation Assay for Peroxisome Proliferator-activated Receptor Gamma/ SRC-1 Co-activator (AID 2283388);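 also: nuclear to cytoplasmic ratio of reconstituted Venus YFP fluorescence in fixed imaged cells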
# In short: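 Protein-fragment complementation between PPARg and coactivator SRC-1 was measured by fluorescence imaging in transiently transfected HEK293T cells after 24 h treatment. Signal was quantified as N/C ratio in the 488 nm channel, with DMSO as negative control.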
Compound,outcome,AC50
CNC(=O)[C@H]1O[C@@H](n2cnc3c(NCc4cc(Cl)ccc4OCc4cc(C)no4)ncnc32)[C@H](O)[C@@H]1N,inactive,–
C=CCOC(=O)c1ccccc1C(=O)OCC=C,inactive,–
CNCc1cc(F)ccc1Oc1ccc(Cl)c(Cl)c1,inactive,–
CCc1c(C(=O)NN2CCCCC2)nn(-c2ccc(Cl)cc2Cl)c1-c1ccc(Br)cc1,inactive,–
CCOC(=O)C(C)(C)Oc1ccc(Cl)cc1,inactive,–
C1CCC(SSC2CCCCC2)CC1,inactive,–
CN[C@H]1CC[C@@H](c2ccc(Cl)c(Cl)c2)c2ccc(S(N)(=O)=O)cc21,inactive,–
O=c1[nH]cc(F)c(=O)[nH]1,inactive,–
Cc1oc(-c2ccccc2)nc1CCOc1cccc2c1ccn2CCC(=O)O,–,3.58 µM (active) and 2.88 µM (active)
NCC1(Cc2noc(=O)[nH]2)CCCCC1,inactive,–
NS(=O)(=O)c1cc2c(cc1Cl)NCNS2(=O)=O,inactive,–
COc1cc(-c2nc(NC(=O)c3cc4cc(C)cc(C)c4n3CC(=O)O)sc2CCC2CCCCC2)c(OC)cc1Cl,inactive,–
CCCCCCCC=O,inactive,–
Cc1ccc(C)c(O)c1C,inactive,–
FC(F)(F)C(F)(F)C(F)(F)C(F)(F)C(F)(F)C(F)(F)CCI,inactive,–
CN1CCCC1=O,inactive,–
CCCCCCCCCCCCCCCC,inactive,–
Cc1ccc(Cl)cc1,inactive,–
CC(=O)Oc1ccccc1C(=O)O,inactive,–
O=C(N[C@@H](Cc1ccccc1)[C@@H](O)C(=O)N1C[C@@H](O)[C@@H](O)C1)c1cc2cc(Cl)ccc2[nH]1,inactive,–
CCCCCCCCCCC,inactive,–
CCCCOC(=O)CCCCCCCCC(=O)OCCCC,inactive,–
OC[C@@H](O)[C@@H](O)[C@H](O)[C@H](O)CO,inactive,–
COCCOCCOC,inactive,–
CCCCc1ccc2c(n1)[C@@H](c1ccc(OC)cc1C[C@H](C)C(=O)O)[C@H](C(=O)O)[C@H]2c1ccc2c(c1)OCO2,inactive,–
O=C(OCCCCCOC(=O)c1ccccc1)c1ccccc1,inactive,–
Cc1ccc(C(C)C)c(O)c1,inactive,–
Cc1ccc2ncccc2c1,inactive,–
